These results are taken from PubChem BioAssay (Tox21).

Inconclusive results are not listed. Entries that show only a call come without a potency. The source holds several records for some structures; these can differ, active in one and inactive in another. A number with no mark means an inactive call. The source made the active and inactive calls. The call rests on the fitted dose curve; in most records, active means well fitted cell-killing curve with a large enough effect in the repeat runs; inconclusive means weak or mixed curves, or effect the other way; inactive means flat fitted curve, though single readings scatter.
Potency means the concentration at half of the fitted maximal effect.

The assay is described as follows: Human pregnane X receptor (PXR) small molecule agonists, qHTS cell viability counter screen (AID 1346977). Further: nearly all actives have a fitted effect of over 50% in size. Conditions: PXR-Luc HepG2 viability, CellTiter-Fluor, 24 h; series mostly up to 92.4 µM; activity change, negative = cytotoxicity: at the top concentration. Summed up:
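Readout is CellTiter-Fluor fluorescence from PXR-Luc HepG2 cells. Plated cells rested 5hr, then were treated with compounds for 24hr at 37C and 5% CO2, with reagent present during the last hour.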
(Quantitative high-throughput screening tests each substance at several concentrations.)
On to `c1ccc2c(c1)[nH]c1ccccc12`, for which the Potency result is “inactive”.
With `Cc1ccc2c(c1)C(=O)OC2=O`, the Potency entry was “inactive”.
Regarding `CNC[C@H](O)c1ccc(O)c(O)c1`, the Potency result is “inactive”.
Same read-out and setting: to `FC(F)(F)C(Cl)Br` (stereo not given) belongs “inactive”; to `COCCOCCOCCO`, “inactive”; to `CCCCCCCC/C=C\CCCCCCCC(=O)O`, “inactive”.
Consider `C=CCOC(=O)C(=C)C`, for which the Potency result was “inactive”.
On the same count and under the same terms, the entry for `C=CN1CCCC1=O` is “inactive”; for `CC1=CC(C)(C)Nc2ccccc21` it is “inactive”; for `CCCCCCCCCCCCCO` it is “inactive”.
The same measure, in the same setting: to `CCCN1C=CN(C)C1` belongs “inactive”; to `CC1(C)O[C@@H]2C[C@H]3[C@@H]4C[C@H](F)C5=CC(=O)C=C[C@]5(C)[C@@]4(F)[C@@H](O)C[C@]3(C)[C@]2(C(=O)CO)O1`, “inactive”; to `c1ccc2ncccc2c1`, “inactive”.
The same measure, in the same setting: to `CCC(Cc1c(I)cc(I)c(N)c1I)C(=O)O` (stereo not given) belongs “inactive”.
Take `OCCNCCO`: the Potency entry was “inactive”.
Regarding `C1COCCN1`, the Potency result is “inactive”.
Turning to `NCCS(=O)(=O)O`, the “activity change, negative = cytotoxicity” value was 0.248% [at 42.5 µM].
Take `COc1ccc(C(=O)c2ccccc2O)c(O)c1`: the Potency result was “inactive”.
For the molecule `CC(=O)Nc1ccc2c(c1)Cc1cc(NC(C)=O)ccc1-2`, the Potency entry was “inactive”.
Regarding `C[C@]12C=CC(=O)C=C1CC[C@H]1[C@@H]3C[C@@H](O)[C@](O)(C(=O)CO)[C@@]3(C)C[C@H](O)[C@@]12F`, the Potency result was “inactive”.
For `Cc1ccc(C(C)(C)C)cc1`, the Potency result is “inactive”.
Same read-out and setting: the entry for `CCC/C=C/C=O` is “inactive”.
In the case of `C/C=C/C(=O)N(CC)c1ccccc1C`, the Potency result was “inactive”.
Still for that read-out and setting: to `Brc1nc2ccccc2s1` belongs “inactive”.
Regarding `[Na+]`, the Potency entry is “inactive”.
With `CCO[Si](CCCNC(N)=O)(OCC)OCC`, the Potency entry is “inactive”.
Turning to `Cc1cccc(Nc2ccccc2C(=O)O)c1C`, the Potency entry is “inactive”.
Consider `NC[C@H](O)c1ccc(O)c(O)c1`, for which the “activity change, negative = cytotoxicity” value is -18.4% [at 42.5 µM].
Consider `O=[Se](O)O`, for which the Potency is 24.4 µM (active) and the activity change, negative = cytotoxicity is 6.76% [at 19 µM].
For the molecule `NCCOCCO`, the Potency result is “inactive”.
Turning to `C=CC(=O)OCCCC`, the Potency result is “inactive”.
On to `CCCCCCOCCOCCO`, for which the Potency result is “inactive”.
On to `CC(=O)Oc1c(C)c(C)c2c(c1C)CC[C@@](C)(CCC[C@H](C)CCC[C@H](C)CCCC(C)C)O2`, for which the Potency entry is “inactive”.
Turning to `c1ccc2c(c1)ccc1cc3c(ccc4ccccc43)cc12`, the Potency entry is “inactive”.
`Nc1ccc(O)c(N)c1`: the Potency was 44.7 µM (active).
With `CCCCCCCCCCCCO`, the Potency entry is “inactive”.
Turning to `CC(C)[N+](C)(CCOC(=O)C1c2ccccc2Oc2ccccc21)C(C)C`, the Potency entry is “inactive”.
In the case of `C=CCCCCCCCCCC`, the Potency result is “inactive”.
Same read-out and setting: the entry for `C[N+](C)(C)CCO` is “inactive”.
